We go through six molecules from PubChem BioAssay (EPA / NIEHS).

SMILES strings stand for the structures. Active and inactive are the calls of the source. The calls were made as follows: active = hit-call score of the fitted dose curve at least 0.9, where 1 is the maximum; inactive = score below 0.9.

The target in test [1] is Bile acid receptor (Homo sapiens) (UniProt Q96RI1). The test can be described thus: ATG_IR1_CIS: Attagene CIS-FACTORIAL HepG2 Assay for human Nuclear Receptor Subfamily 1 Group H Member 4 (NR1H4), IR1 submotif (AID 2282946). Particulars: IR1 reporter transcription, actives raise or lower the signal. In a few lines: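 Readout: reporter transcript levels by RT-PCR with fluorescent capillary electrophoresis, from HepG2 cells transiently transfected with multiplexed cis-regulated reporters and dosed 24 h. Gain- or loss-of-signal fitted versus DMSO negative control.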

Test [2] is described as follows: ATG_GRE_CIS: Attagene CIS-FACTORIAL HepG2 Assay for human Glucocorticoid Response Elements (GRE) (AID 2282947). Particulars: HepG2 GRE cis-reporter, Attagene multiplex mRNA; actives raise or lower the signal. In a few lines:
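Cells (HepG2) bearing transfected cis-promoter reporter transcription units were treated with chemical for 24 hours. Reporter mRNA was measured via RT-PCR with capillary electrophoresis, and activity was fitted in both directions relative to DMSO.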

The nature of test [3]: ATG_ISRE_CIS: Attagene CIS-FACTORIAL HepG2 Assay for human Interferon Regulatory Factor 1 (IRF1) binding to an Interferon-Stimulated Response Element (ISRE) (AID 2282948). The following applies: HepG2 ISRE cis-reporter (Attagene), mRNA transcription readout; actives raise or lower the signal. In a few lines:
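Multiplexed mRNA reporter readout in human liver HepG2 cells: cis-element-driven reporters transfected, compound added for 24 h, transcripts amplified, fluorescently labelled and sized by capillary electrophoresis; curve fitting bidirectional against DMSO.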

Test [4] in a line: ATG_M_32_CIS: Attagene CIS-FACTORIAL HepG2 Assay for M32 Transcription Factor (Internal Marker) (AID 2282949).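 Also: background control marker of the multiplexed CIS panel rather than a real target.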 The following applies: HepG2 Attagene cis-factorial M32 reporter, mRNA; actives raise or lower the signal. In a few lines: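 HepG2 human liver cells transiently transfected with cis-promoter-driven multiple reporter transcription units, dosed 24 h. Reporter mRNA quantified by RT-PCR, FAM-labelled primer extension, HpaI digest and capillary electrophoresis; bidirectional fit versus DMSO baseline.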

A short description of test [5]: ATG_M_06_CIS: Attagene CIS-FACTORIAL HepG2 Assay for M06 Transcription Factor (Internal Marker) (AID 2282950). Particulars: HepG2 Attagene CIS-FACTORIAL M06 internal marker reporter; actives raise or lower the signal. In a few lines:
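Fluorescence-labelled RT-PCR products from cis-promoter reporter units, cut with HpaI and resolved by capillary electrophoresis, give the signal. Cells are human HepG2, dosed for 24 h. Serves as background control, fitted relative to DMSO.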

In test [6] the target is Hypoxia-inducible factor 1-alpha (Homo sapiens) (UniProt Q16665). The test can be described thus: ATG_HIF1a_CIS: Attagene CIS-FACTORIAL HepG2 Assay for human Hypoxia Inducible Factor 1 (HIF1A) (AID 2282951). The following applies: HepG2 Attagene cis-factorial HIF1a reporter transcription; actives raise or lower the signal. In a few lines: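 Measures endogenous transcription-factor activity through cis-regulated reporter mRNA in HepG2. Cells dosed 24 h; transcripts quantified by RT-PCR with 6-FAM-labelled products separated by capillary electrophoresis; DMSO serves as negative control.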

For test [7], the target named is Hepatocyte nuclear factor 6 (Homo sapiens) (UniProt Q9UBC0). The test can be described thus: ATG_HNF6_CIS: Attagene CIS-FACTORIAL HepG2 Assay for human Hepatocyte Nuclear Factor 6 (HNF6) (AID 2282952). The following applies: HepG2 Attagene cis-factorial HNF6 reporter transcription; actives raise or lower the signal. In a few lines:
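Twenty-four-hour chemical treatment of reporter-transfected HepG2 cells precedes RNA isolation, DNase-treated reverse transcription and PCR of reporter sequences. Labelled fragments are sized by capillary electrophoresis and fitted bidirectionally versus DMSO.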

Test [8] has as its target Heat shock factor protein 1 (Homo sapiens) (UniProt Q00613). Put plainly: ATG_HSE_CIS: Attagene CIS-FACTORIAL HepG2 Assay for human Heat Shock Transcription Factor 1 (HSE) (AID 2282953). The following applies: HepG2 HSE cis-reporter, Attagene RNA transcription; actives raise or lower the signal. In a few lines:
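After a 24 h incubation with test chemical, transfected HepG2 cells were harvested for RNA; reporter transcripts were measured by RT-PCR and capillary electrophoresis. Values reflect gain or loss of signal relative to DMSO.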

Test [9] can be described thus: ATG_MRE_CIS: Attagene CIS-FACTORIAL HepG2 Assay for human Metal Responsive Element (MRE) (AID 2282954). The following applies: HepG2 MRE cis-reporter transcription, Attagene multiplex; actives raise or lower the signal. In a few lines: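 Cells were transfected with cis-promoter reporter transcription units, then dosed for 24 h. RNA was reverse-transcribed, amplified, fluorescently labelled and resolved by capillary electrophoresis, and activity was fitted in both directions relative to DMSO.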

Test [10] in a line: ATG_PBREM_CIS: Attagene CIS-FACTORIAL HepG2 Assay for human Phenobarbital-responsive Enhancer Module (PBREM) (AID 2282955). The following applies: HepG2 PBREM cis-reporter, Attagene multiplexed transcription; actives raise or lower the signal. In a few lines:
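Fluorescence of labelled reporter cDNA fragments, resolved by capillary electrophoresis, gives mRNA induction in transfected HepG2 cells treated for 24 h; DMSO serves as negative control and baseline.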

The target in test [11] is Paired box protein Pax-6 (Homo sapiens) (UniProt P26367). Put plainly: ATG_Pax6_CIS: Attagene CIS-FACTORIAL HepG2 Assay for human Paired Box 6 (PAX6) (AID 2282956). The following applies: HepG2 CIS-FACTORIAL PAX6 reporter transcription, RNA readout; actives raise or lower the signal. In a few lines: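 Fluorescent RT-PCR products separated by capillary electrophoresis report PAX6-linked promoter mRNA in HepG2 cells 24 h post-dose. Curves fitted bidirectionally, DMSO as negative control.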

Test [12] in a line: ATG_PXRE_CIS: Attagene CIS-FACTORIAL HepG2 Assay for human Pregnane X Receptor Element (PXRE) (AID 2282957). Particulars: HepG2 Attagene CIS-FACTORIAL PXRE reporter, mRNA; actives raise or lower the signal. In a few lines: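 Bidirectional activity, baselined to DMSO, derived from reporter mRNA fluorescence (RT-PCR plus capillary electrophoresis) in HepG2 cells bearing cis-promoter reporter units, 24 h exposure.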

Test [13] in a line: ATG_PPRE_CIS: Attagene CIS-FACTORIAL HepG2 Assay for human Peroxisome Proliferator-activated Response Element (PPRE) (AID 2282958). The following applies: HepG2 PPRE cis-element reporter, Attagene transcription factor profiling; actives raise or lower the signal. In a few lines: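 Cells are first transfected transiently with the multiplexed reporter library, then dosed for 24 h. Total RNA is reverse-transcribed, amplified, fluorescently end-labeled and HpaI-cut before capillary electrophoresis; activity is fitted bidirectionally against DMSO controls.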

Test [14] in a line: ATG_RORE_CIS: Attagene CIS-FACTORIAL HepG2 Assay for human RAR-related Orphan Receptor Element (RORE) (AID 2282959). Particulars: HepG2 Attagene cis-factorial RORE reporter, mRNA; actives raise or lower the signal. In a few lines: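 Cells were HepG2 carrying transfected cis-regulated reporter constructs, dosed for 24 hours. Total RNA was reverse-transcribed and reporter cDNA amplified, fluorescently labeled and sized by capillary electrophoresis. Activity was fitted bidirectionally relative to DMSO.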

The nature of test [15]: ATG_Sox_CIS: Attagene CIS-FACTORIAL HepG2 Assay for human SRY-box transcription factor (SOX) (AID 2282960). Particulars: HepG2 Attagene cis-factorial SOX reporter, mRNA; actives raise or lower the signal. In a few lines: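 Transient MRTU transfection of HepG2; 24 h compound incubation; TriZol RNA, oligo(dT) RT, PCR, 6-FAM primer extension, HpaI cut, CE. Bidirectional fit, DMSO = baseline.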

In test [16] the target is Transcription factor Sp1 (Homo sapiens) (UniProt P08047). The test can be described thus: ATG_Sp1_CIS: Attagene CIS-FACTORIAL HepG2 Assay for human Specificity Protein 1 (Sp1) (AID 2282961). The following applies: HepG2 Sp1 cis-reporter transcription, actives raise or lower the signal. In a few lines: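 Endogenous Sp1 activity was gauged in human liver HepG2 cells bearing transfected reporter units under a cis-regulating promoter. After 24 h dosing, reporter mRNA was quantified by RT-PCR with capillary electrophoresis, and activity fitted bidirectionally versus DMSO.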

The nature of test [17]: ATG_SREBP_CIS: Attagene CIS-FACTORIAL HepG2 Assay for human Sterol Regulatory Element Binding (SREBP) (AID 2282962). Particulars: HepG2 Attagene cis-factorial SREBP reporter, mRNA; actives raise or lower the signal. In a few lines: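 Endogenous factor activity is measured in HepG2 through multiplexed reporter units under cis-element control. Following a 24 h incubation, reporter transcripts are reverse-transcribed, PCR-amplified and sized by capillary electrophoresis; activity is fitted in both directions relative to DMSO.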

In test [18] the target is Signal transducer and activator of transcription 3 (Homo sapiens) (UniProt P40763). The test can be described thus: ATG_STAT3_CIS: Attagene CIS-FACTORIAL HepG2 Assay for human Signal Transducer and Activator of Transcription 3 (STAT3) (AID 2282963). Particulars: HepG2, Attagene cis-factorial STAT3 reporter transcription; actives raise or lower the signal. In a few lines:
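HepG2, MRTU-transfected, 24 h dosing. RNA → RT → PCR → FAM label → HpaI → CE. Bidirectional fit vs DMSO.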

Test [19] is described as follows: ATG_TA_CIS: Attagene CIS-FACTORIAL HepG2 Assay for human TA Basal Promoter (AID 2282964). The following applies: HepG2 Attagene CIS-factorial TA basal promoter reporter; actives raise or lower the signal. In a few lines: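 Multiplexed mRNA reporter assay, HepG2, 24 h. Reporter cDNA amplified, 6-FAM primer-extended, HpaI-cut, CE-sized; DMSO = negative control and baseline.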

Test [20] is described as follows: ATG_TCF_b_cat_CIS: Attagene CIS-FACTORIAL HepG2 Assay for human T-Cell-Factor with beta-catenin (TCF/b-cat) (AID 2282965). Particulars: HepG2 TCF/beta-catenin cis-reporter transcription, actives raise or lower the signal. In a few lines: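 Using capillary electrophoresis as the read-out, labelled reporter cDNA fragments from transiently transfected HepG2 were sized and quantified. Exposure lasted 24 hours; activity in either direction was referenced to DMSO.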

Chain of Heat shock factor protein 1 (Homo sapiens) (Q00613 whole entry, looked up): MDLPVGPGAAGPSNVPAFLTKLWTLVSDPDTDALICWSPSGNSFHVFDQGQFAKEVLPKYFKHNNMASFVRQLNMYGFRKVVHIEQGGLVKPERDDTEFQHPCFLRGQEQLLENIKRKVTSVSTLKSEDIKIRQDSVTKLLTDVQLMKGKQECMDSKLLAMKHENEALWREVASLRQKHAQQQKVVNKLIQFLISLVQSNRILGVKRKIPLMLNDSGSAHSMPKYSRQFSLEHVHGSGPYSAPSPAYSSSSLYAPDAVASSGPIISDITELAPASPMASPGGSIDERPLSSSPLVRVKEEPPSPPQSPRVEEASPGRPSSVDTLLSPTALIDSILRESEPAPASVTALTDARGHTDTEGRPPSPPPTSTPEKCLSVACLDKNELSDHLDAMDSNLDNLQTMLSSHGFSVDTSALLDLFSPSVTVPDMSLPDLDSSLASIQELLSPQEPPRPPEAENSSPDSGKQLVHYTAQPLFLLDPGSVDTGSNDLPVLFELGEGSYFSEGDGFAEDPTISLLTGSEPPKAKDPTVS
Chain of Transcription factor Sp1 (Homo sapiens) (P08047 whole entry, looked up): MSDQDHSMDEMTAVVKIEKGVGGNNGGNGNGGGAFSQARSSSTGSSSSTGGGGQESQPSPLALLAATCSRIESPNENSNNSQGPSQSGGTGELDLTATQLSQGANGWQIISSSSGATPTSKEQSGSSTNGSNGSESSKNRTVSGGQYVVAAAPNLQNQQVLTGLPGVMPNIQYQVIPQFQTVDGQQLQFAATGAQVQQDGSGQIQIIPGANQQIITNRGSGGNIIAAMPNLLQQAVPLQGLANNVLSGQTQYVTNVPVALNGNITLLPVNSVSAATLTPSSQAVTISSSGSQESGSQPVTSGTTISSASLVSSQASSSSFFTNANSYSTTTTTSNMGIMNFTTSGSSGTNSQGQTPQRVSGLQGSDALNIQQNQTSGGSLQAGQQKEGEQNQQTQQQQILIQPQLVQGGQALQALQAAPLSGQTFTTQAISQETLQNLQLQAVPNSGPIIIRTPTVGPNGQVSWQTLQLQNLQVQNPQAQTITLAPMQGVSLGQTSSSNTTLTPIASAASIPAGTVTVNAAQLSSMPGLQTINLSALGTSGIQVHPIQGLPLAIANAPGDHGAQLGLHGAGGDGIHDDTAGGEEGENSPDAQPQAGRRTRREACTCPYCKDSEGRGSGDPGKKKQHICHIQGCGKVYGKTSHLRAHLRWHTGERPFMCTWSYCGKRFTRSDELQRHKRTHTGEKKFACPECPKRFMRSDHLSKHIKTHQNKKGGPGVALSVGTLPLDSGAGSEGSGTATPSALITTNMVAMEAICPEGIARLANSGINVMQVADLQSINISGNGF
Chain of Paired box protein Pax-6 (Homo sapiens) (P26367 whole entry, looked up): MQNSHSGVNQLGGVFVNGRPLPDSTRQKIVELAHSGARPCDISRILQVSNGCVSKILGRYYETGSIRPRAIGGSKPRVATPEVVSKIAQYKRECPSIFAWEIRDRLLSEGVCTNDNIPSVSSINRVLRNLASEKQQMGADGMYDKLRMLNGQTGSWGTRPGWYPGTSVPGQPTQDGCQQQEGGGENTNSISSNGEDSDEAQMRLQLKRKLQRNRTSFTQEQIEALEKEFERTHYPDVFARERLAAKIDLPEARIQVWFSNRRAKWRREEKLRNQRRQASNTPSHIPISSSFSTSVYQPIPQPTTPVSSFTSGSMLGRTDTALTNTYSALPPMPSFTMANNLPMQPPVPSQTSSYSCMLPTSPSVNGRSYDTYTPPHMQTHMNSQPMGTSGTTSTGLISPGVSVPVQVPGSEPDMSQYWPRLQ
Chain of Bile acid receptor (Homo sapiens) (Q96RI1 whole entry, looked up): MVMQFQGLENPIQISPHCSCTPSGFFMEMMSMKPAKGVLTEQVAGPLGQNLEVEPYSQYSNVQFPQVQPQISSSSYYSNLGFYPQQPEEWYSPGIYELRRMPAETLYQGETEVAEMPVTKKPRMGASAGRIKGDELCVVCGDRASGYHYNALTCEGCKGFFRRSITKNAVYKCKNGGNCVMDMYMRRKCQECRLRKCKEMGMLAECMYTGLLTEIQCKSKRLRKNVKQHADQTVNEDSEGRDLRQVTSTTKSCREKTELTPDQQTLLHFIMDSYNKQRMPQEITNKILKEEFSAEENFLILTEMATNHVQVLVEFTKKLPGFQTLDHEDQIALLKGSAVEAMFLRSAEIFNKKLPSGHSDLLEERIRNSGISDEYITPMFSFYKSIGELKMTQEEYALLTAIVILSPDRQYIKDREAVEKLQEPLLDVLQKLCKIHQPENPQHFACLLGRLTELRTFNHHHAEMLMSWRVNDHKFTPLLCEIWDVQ
Chain of Signal transducer and activator of transcription 3 (Homo sapiens) (P40763 whole entry, looked up): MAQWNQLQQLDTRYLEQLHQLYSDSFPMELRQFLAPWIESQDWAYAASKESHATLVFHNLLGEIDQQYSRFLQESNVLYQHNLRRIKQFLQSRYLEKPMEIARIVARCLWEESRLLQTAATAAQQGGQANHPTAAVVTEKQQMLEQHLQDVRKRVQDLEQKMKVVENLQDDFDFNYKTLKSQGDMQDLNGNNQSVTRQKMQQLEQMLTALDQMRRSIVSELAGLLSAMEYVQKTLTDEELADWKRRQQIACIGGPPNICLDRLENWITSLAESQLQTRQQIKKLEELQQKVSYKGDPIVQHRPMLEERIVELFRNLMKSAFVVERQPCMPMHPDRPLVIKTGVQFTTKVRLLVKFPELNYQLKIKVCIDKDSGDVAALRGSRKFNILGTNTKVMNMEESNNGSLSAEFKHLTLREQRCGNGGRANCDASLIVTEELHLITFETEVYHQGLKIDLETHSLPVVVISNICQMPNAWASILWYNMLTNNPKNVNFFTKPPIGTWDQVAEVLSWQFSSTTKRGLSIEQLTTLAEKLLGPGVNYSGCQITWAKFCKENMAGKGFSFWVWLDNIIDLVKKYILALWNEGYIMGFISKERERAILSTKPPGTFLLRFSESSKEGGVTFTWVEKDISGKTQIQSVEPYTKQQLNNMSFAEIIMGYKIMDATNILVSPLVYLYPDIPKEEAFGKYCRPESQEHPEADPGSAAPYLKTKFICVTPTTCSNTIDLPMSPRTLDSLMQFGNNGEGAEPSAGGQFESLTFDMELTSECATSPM
Chain of Hepatocyte nuclear factor 6 (Homo sapiens) (Q9UBC0 whole entry, looked up, the tested form may be a part): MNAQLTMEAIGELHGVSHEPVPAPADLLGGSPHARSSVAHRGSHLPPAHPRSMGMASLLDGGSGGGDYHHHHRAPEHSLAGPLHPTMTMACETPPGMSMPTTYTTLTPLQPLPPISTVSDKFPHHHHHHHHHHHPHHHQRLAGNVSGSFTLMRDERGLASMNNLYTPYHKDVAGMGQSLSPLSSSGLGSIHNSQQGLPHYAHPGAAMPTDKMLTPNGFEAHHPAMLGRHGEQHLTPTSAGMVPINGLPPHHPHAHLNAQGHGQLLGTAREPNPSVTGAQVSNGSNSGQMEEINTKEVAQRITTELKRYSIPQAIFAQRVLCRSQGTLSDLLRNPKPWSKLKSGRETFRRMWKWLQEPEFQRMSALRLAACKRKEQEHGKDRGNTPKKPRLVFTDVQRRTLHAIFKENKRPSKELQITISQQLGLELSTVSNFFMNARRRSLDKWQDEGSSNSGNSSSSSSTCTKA
Chain of Hypoxia-inducible factor 1-alpha (Homo sapiens) (Q16665 whole entry, looked up): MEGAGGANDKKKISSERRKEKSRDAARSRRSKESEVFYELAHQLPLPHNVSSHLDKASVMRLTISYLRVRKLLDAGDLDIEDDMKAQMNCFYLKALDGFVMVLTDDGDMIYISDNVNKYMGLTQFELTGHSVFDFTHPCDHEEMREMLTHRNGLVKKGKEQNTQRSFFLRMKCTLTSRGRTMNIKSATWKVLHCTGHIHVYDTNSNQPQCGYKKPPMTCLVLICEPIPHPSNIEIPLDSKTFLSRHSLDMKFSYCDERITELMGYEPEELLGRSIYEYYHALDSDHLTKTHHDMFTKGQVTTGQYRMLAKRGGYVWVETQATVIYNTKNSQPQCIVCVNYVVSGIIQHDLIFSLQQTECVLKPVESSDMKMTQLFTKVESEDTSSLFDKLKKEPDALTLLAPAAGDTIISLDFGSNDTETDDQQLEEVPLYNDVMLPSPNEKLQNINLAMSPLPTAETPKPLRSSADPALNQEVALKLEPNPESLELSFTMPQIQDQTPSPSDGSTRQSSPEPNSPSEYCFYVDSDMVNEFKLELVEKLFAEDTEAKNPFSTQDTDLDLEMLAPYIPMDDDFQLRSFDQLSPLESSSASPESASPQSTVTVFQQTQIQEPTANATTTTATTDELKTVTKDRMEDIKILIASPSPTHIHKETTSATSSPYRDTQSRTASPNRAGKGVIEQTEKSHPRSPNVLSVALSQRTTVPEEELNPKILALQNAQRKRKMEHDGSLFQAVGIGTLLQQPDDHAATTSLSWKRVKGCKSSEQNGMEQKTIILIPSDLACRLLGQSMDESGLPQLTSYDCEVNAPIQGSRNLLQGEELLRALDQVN

As for `O=C(O)c1ccccc1C(=O)OCc1ccccc1`, the outcome in test [1], in test [2], in [3], in test [4], in test [5] and in [6] was inactive. Also, the molecule was called inactive in test [7], in [8], in test [9], in test [10], in test [11] and in test [12]. The result in test [13], in test [14], in test [15], in [16], in test [17] and in [18] was inactive. For the same molecule, the call in test [19] and in test [20] was inactive.
Turning to `COc1cc(C(=O)NC2CCN(C)CC2)ccc1Nc1ncc2c(n1)N(C1CCCC1)CC(F)(F)C(=O)N2C`, the outcome in [1], in [4], in test [5], in test [6], in test [7] and in test [8] was inactive. The outcome in test [10], in [13], in test [15] and in test [18] was inactive. Further, the AC50 in test [2] was 0.872 µM (active); in test [3], 4.8 µM (active); in test [9], 2.37 µM (active); in test [11], 3.75 µM (active); in test [12], 1.01 µM (active); in test [16] it was 0.525 µM (active). In addition, the half-maximal activity concentration (AC50) in [17] is 1.56 µM (active).
For `Cc1ccc(C(C)C)cc1`, the molecule was called inactive in test [1], in test [2], in [3], in test [4], in test [5] and in [6]. For the same molecule, the molecule was called inactive in test [7], in test [8], in [9], in test [10], in [11] and in test [12]. Moreover, the call in test [13], in test [14], in test [15], in [16], in test [17] and in test [18] was inactive. Further, the result in [19] was inactive.
As to `CC[C@H](NC(=O)c1cc(F)ccc1NS(=O)(=O)c1cccc2cccnc12)c1ccccc1`, the result in [1], in test [2], in test [3], in [4], in test [5] and in test [6] was inactive. Besides, the molecule was called inactive in [7], in test [8], in test [9], in test [11], in [13] and in [15]. For the same molecule, the result in [16], in test [18] and in test [20] was inactive. The values for the AC50 in test [12] and in [17] were 0.0144 µM (active) and 27.1 µM (active), respectively.
Consider `CC(C)(C)c1csc(-c2cc3cc(OCc4ccccc4CC(=O)O)ccc3o2)n1`, for which the outcome in test [1], in test [2], in test [4], in test [5], in test [7] and in test [10] was inactive. The molecule was called inactive in [12], in test [15], in [16] and in [18]. For the same molecule, the AC50 in [3] was 33.4 µM (active); in test [8], 62.7 µM (active); in test [9] it was 43.8 µM (active); in test [11], 7.32 µM (active); in test [13] it was 33.4 µM (active); in [17] it was 6.91 µM (active). Besides, the AC50 in test [19] is 6.62 µM (active).
Turning to `Cc1c2ccccc2c(C)c2c1ccc1ccccc12`, the half-maximal activity concentration (AC50) in [1] was 6.62 µM (active); in test [4] it was 55.3 µM (active); in test [12] it was 2.42 µM (active); in test [14] it was 54.8 µM (active); in [15], 52.4 µM (active); in [16] it was 6.93 µM (active). Further, the half-maximal activity concentration (AC50) in test [20] is 53.4 µM (active). The molecule was classed as inactive in test [2], in test [3], in test [5], in [6], in [7] and in test [8]. Besides, the molecule was classed as inactive in test [9], in [10], in test [11], in [13], in [17] and in test [18].

The term AC50 denotes the midpoint of the concentration-response curve, whichever way the signal moves.
